From PubChem BioAssay
CF NFkB inh = inhibitors of PAF-induced NF-kB signaling, primary screen, cell-based, GFP fluorescence, uHTS; KKLEB NF-kB-GFP reporter, GFP fluorescence overnight; inhibition, % at 5 µM; hit rate 0.86% among 360,000; AID 588850, 2011;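 active means at least 50% inhibition at 5 µM, scaled per plate between neutral and stimulator controls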;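 further: PAF is a Pseudomonas aeruginosa culture filtrate used as stimulus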
MITF TRPM1 inh = inhibitors of MITF-dependent TRPM1 promoter reporter, primary screen, cell-based, SK-MEL-5, single point, luciferase; SK-MEL-5 TRPM1 promoter luciferase, 24 h; inhibition, % at 12.5 µM; hit rate 0.83% among 330,000; AID 488899, 2010;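 active means mean inhibition across replicates of 60% or more, whatever share of single replicates reaches that level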
HIF-2a inh = HIF-2a reporter inhibitors, primary screen, luminescence, 786-0 RCC cells. 786-0 RCC cells HIF-2a reporter, luciferase luminescence, overnight. inhibition, % at 18.8 µM. hit rate 0.72% among 360,000. AID 624352, 2012;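 active means inhibition of the luminescence signal of 40% or more relative to plate controls, in a single-dose primary screen at 18.75 µM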
KKLEB cytotox = cytotoxicity in KKLEB CF airway cells, primary screen, cytotoxicity control for CF NF-kB inhibitor project, cell-based, uHTS, fluorescence assay plates. hit rate 0.36% among 360,000. activity change (cytotoxicity), % at 5 µM. KKLEB CF airway cells viability, ATPlite luminescence, overnight; active compounds read low; cells stimulated with P. aeruginosa culture filtrate;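 active means corrected activity change at or below -50% at 5 µM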
Peg3 prom inh-1 = Peg3 promoter-driven luciferase inhibitors, primary screen, cell-based, HeLa, luciferase luminescence; HeLa PEG-Prom luciferase reporter, overnight; inhibition, % at 20 µM; hit rate 1.7% among 360,000; AID 588405, 2011;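 active means inhibition of at least 50% at 20 µM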
B2AR ag = beta2AR agonists driving receptor internalization, primary screen, cell-based, FAP fluorogen, flow cytometry; Am2.2-beta2AR cells; hit rate 0.43% among 340,000; response, % (test concentration not listed);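 active means response above a set limit, near 3 SD of response in nonfluorescent compounds, cut at about 42% in these data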
Target sequence (P07550 whole entry, looked up): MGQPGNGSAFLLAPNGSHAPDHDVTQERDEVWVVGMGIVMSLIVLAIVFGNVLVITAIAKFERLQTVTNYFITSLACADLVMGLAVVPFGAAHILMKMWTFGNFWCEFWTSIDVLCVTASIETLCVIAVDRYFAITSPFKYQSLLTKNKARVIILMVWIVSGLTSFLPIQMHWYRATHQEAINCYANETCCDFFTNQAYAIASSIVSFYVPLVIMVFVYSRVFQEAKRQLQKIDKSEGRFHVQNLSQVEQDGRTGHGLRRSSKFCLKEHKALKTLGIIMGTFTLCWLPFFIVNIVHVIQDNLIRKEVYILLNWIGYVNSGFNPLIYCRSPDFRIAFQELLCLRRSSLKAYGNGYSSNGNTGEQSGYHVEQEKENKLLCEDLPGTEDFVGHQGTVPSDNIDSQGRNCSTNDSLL
Peg3 prom inh-2 = Peg3 promoter reporter inhibitors, retest, confirmation, cell-based, HeLa, luciferase reporter, single concentration | shares compounds with Peg3 prom inh-1 | HeLa PEG-Prom luciferase reporter, luminescence, overnight | inhibition, % at 20 µM | hit rate 84% among 1,300 | AID 602417, 2012;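 active means at 20 µM dose, 40% or more inhibition averaged across four replicates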
Each line names hits and unclear results; the compound was inactive in the other large screens (follow-up assays come after a bar, where shown). Compounds with a hit are over-represented: about 2.8% of the library has one in this group of screens.

COc1ccc(/C=C/C(=O)c2ccc3c(c2)OCCO3)cc1[N+](=O)[O-]	Peg3 prom inh-1 71 | Peg3 prom inh-2 80
COc1cc(OC)cc(C(=O)Nc2ccccc2-c2nnn(CC(=O)Nc3cc(C)on3)n2)c1	Peg3 prom inh-1 71 | Peg3 prom inh-2 inactive
CCCCCCCn1c(=N)n(CC(=O)c2ccco2)c2ccccc21	Peg3 prom inh-1 87 | Peg3 prom inh-2 64
CC(NCc1cccc(OCc2ccccc2)c1)C(O)c1ccccc1 (stereo not drawn)	none
COc1cccc2c1C(=N)c1c(O)c3c(c(O)c1C2=O)CC(O)(C(C)=O)CC3OC1CC(N)C(O)C(C)O1 (stereo not drawn)	MITF TRPM1 inh 92, Peg3 prom inh-1 98 | Peg3 prom inh-2 96
COC(=O)C[C@@H]1CC[C@H](NC(=O)c2ccccc2)[C@@H](CO)O1	none (no result: CF NFkB inh, MITF TRPM1 inh, KKLEB cytotox, Peg3 prom inh-1, B2AR ag)
CN1C/C(=C/c2ccccc2[N+](=O)[O-])C(=O)/C(=C\c2ccccc2[N+](=O)[O-])C1	MITF TRPM1 inh 62, Peg3 prom inh-1 96 | Peg3 prom inh-2 100
O=C(CCCN1C(=O)/C(=C/c2ccccc2Cl)SC1=S)NNC(=O)c1ccccc1Cl	HIF-2a inh 93, Peg3 prom inh-1 60 | Peg3 prom inh-2 68
CCOc1cc(CNCCCN2CCOCC2)ccc1OCC(=O)Nc1cccc2ccccc12	Peg3 prom inh-1 50 | Peg3 prom inh-2 64
Cn1cnc([N+](=O)[O-])c1Sc1nc(N)nc2c1ncn2C1OC(CO)C(O)C1O (stereo not drawn)	Peg3 prom inh-1 61 | Peg3 prom inh-2 64
O=C(/C=C/c1ccccc1)NC(NC(=S)Nc1cccc(Cl)c1)C(Cl)(Cl)Cl (stereo not drawn)	Peg3 prom inh-1 79 | Peg3 prom inh-2 67
COc1cc(Nc2ccn3nc(-c4ccccc4Cl)cc3n2)cc(OC)c1OC	none (no result: MITF TRPM1 inh, B2AR ag)
COc1ccc(NC(=O)c2cc3ccccc3oc2=O)cc1	Peg3 prom inh-1 55 (no result: MITF TRPM1 inh, B2AR ag) | Peg3 prom inh-2 inactive
CCOC(=O)c1ccc2ncc(C(=O)OCC)c(NCCN(C)C)c2c1	Peg3 prom inh-1 55 | Peg3 prom inh-2 55
CCCSCCCNC(=O)Cn1nc(CC)n2c(cc3c(OC)cccc32)c1=O	Peg3 prom inh-1 54 (no result: MITF TRPM1 inh) | Peg3 prom inh-2 inactive
Cc1cc2oc(=O)cc(CN3CCN(c4ccc(Cl)c(Cl)c4)CC3)c2cc1Cl	none (no result: MITF TRPM1 inh, B2AR ag)
COc1ccc(-c2ccc(-c3cc(=O)oc4cc(OC)c(OC)c(OC)c34)cc2)cc1F	none
C[C@@H]1CN([C@H](C)CO)C(=O)c2cc(Br)cnc2O[C@H]1CN(C)C(=O)Nc1ccccc1F	none (no result: MITF TRPM1 inh, B2AR ag)
CCc1nc2ccc(C(=O)N(C)C(C)C)cn2c1N(CC)Cc1cccc(Br)c1	none (no result: MITF TRPM1 inh, B2AR ag)
O=C(C1=NOC2(C1)C(=O)Nc1ccccc12)N1CCOCC1 (stereo not drawn)	none (no result: CF NFkB inh, MITF TRPM1 inh, KKLEB cytotox, Peg3 prom inh-1, B2AR ag)
COc1ccc(C(=O)O/N=C(\N)c2ccccn2)cc1	MITF TRPM1 inh 81, Peg3 prom inh-1 99 | Peg3 prom inh-2 92
OC1(c2ccc(Cl)c(Cl)c2)C[n+]2ccccc2N1Cc1ccccc1 (stereo not drawn)	Peg3 prom inh-1 95 | Peg3 prom inh-2 90
COc1cccc(C(O)c2ncc(-c3cccc(F)c3)[nH]2)c1 (stereo not drawn)	none (no result: MITF TRPM1 inh, B2AR ag)
COc1ccc(C(=O)NNC(=O)c2ccccn2)cc1	MITF TRPM1 inh 85, HIF-2a inh 83, Peg3 prom inh-1 105 | Peg3 prom inh-2 95
Cc1ccc2[nH]c(=O)c(C3C(C#N)=C(N)Oc4c3ccc3cccnc43)cc2c1 (stereo not drawn)	Peg3 prom inh-1 50 | Peg3 prom inh-2 48
CS(=O)(=O)c1ccc(-c2sc3ccccc3c2C#CCCO)cc1	Peg3 prom inh-1 54 | Peg3 prom inh-2 60
COc1ccc(-c2sc3ccccc3c2-c2ccc(OCCN3CCCCC3)cc2)cc1	Peg3 prom inh-1 96 | Peg3 prom inh-2 79
COc1ccc(-c2nc3c(C(=O)NCCN(C)C)cccc3c3ccccc23)cc1	Peg3 prom inh-1 95 | Peg3 prom inh-2 99
Cc1cccc(C)c1NC(=O)C(C)NCc1cccs1 (stereo not drawn)	none (no result: MITF TRPM1 inh, B2AR ag)
Cc1cc(Cl)n2ncc(-c3ccccc3)c2n1	Peg3 prom inh-1 87 | Peg3 prom inh-2 68
CCc1nc2c(OCCC3CCCCC3)cccn2c1N(C)C(=O)c1cccs1	none (no result: MITF TRPM1 inh, B2AR ag)
N/C(=N\OC(=O)c1ccccc1Cl)c1ccccn1	MITF TRPM1 inh 66, Peg3 prom inh-1 59 | Peg3 prom inh-2 inactive
Cc1ccc(C(O)c2ncc(-c3cccc4ccccc34)[nH]2)cc1F (stereo not drawn)	none (no result: MITF TRPM1 inh, B2AR ag)
CCOC(=O)C1CCN(c2cc3c(cc2NC(=O)c2ccccc2OCC)n(C)c(=O)n3C)CC1	Peg3 prom inh-1 51 | Peg3 prom inh-2 45
CC1CCCCC1NS(=O)(=O)c1ccc2c(c1)CCC(=O)N2 (stereo not drawn)	none
OC[C@@H](O)C(O)[C@@H](O)CO (stereo partly drawn)	none (no result: MITF TRPM1 inh, B2AR ag)
CCOC(=O)[C@]12CCCC=C1N(CCc1ccc(OC)c(OC)c1)C(=O)[C@H](CC(=O)N1CCSCC1)C2	none (no result: CF NFkB inh, MITF TRPM1 inh, KKLEB cytotox, Peg3 prom inh-1, B2AR ag)
CCc1ccc2c(c1)Sc1ccccc1CC2N1CCN(C)CC1 (stereo not drawn)	Peg3 prom inh-1 55 | Peg3 prom inh-2 77
COc1ccc(S(=O)(=O)N2Cc3ccccc3CC2C(=O)O)cc1 (stereo not drawn)	none
Nc1ccc2nc(-c3cccnc3)[nH]c2c1	none
N/C(=N\OC(=O)c1ccc(Cl)cc1)c1ccccn1	Peg3 prom inh-1 78 | Peg3 prom inh-2 inactive
OCC1CCCN(c2nc(CN3CCCCC3)nc3scc(-c4ccccc4)c23)C1 (stereo not drawn)	none
Cc1ccc(C)c(CN2CCC(CNC(=O)Nc3cccc(Cl)c3C)CC2)c1	none
COc1ccccc1-c1nc2c(c(SCC(=O)N3CCCCC3)n1)Cc1c(CO)cnc(C)c1O2	none
c1ccc(CN=C(NCc2ccccc2)NCc2ccccc2)cc1	Peg3 prom inh-1 90 | Peg3 prom inh-2 88
COc1cc2c(cc1NC(=O)c1ccccc1-c1ccccc1C(=O)O)-c1ccccc1C2	none (no result: MITF TRPM1 inh, B2AR ag)
COc1ccc(CC(N)c2csc(NC(=O)c3ccccc3)n2)cc1 (stereo not drawn)	none (no result: MITF TRPM1 inh, B2AR ag)
CCN(CC)CCNc1cccc2sc3ccccc3c(=O)c12	Peg3 prom inh-1 101 (no result: MITF TRPM1 inh, B2AR ag) | Peg3 prom inh-2 68
O=C(CCl)Nc1cccc(Oc2cnccn2)c1	none
C(=N\N1CCN(Cc2cccc3ccccc23)CC1)/c1cccnc1	none
COc1ccc(C2/C=C\CN(C(=O)OCC3c4ccccc4-c4ccccc43)CC(=O)N2Cc2cccc(F)c2)cc1 (stereo not drawn)	none
Cc1[nH]n(-c2nc(-c3ccc(Cl)cc3)cs2)c(=O)c1N=Nc1ccc(O)cc1	Peg3 prom inh-1 54 | Peg3 prom inh-2 inactive
